IDE cell activ – boosts human insulin-degrading enzyme activity in HEK cells; FAbeta-B cleavage, fluorescence polarization; 0% vehicle, 100% cell-free pure enzyme wells; hit rate 0.073% among 340,000; activation, % at 5.96 µM;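 active means activation above the mean of all tested compounds plus 3 SD, set per screening campaign, cut at about 17% in these data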
Calb FLC – C. albicans growth modulation with fluconazole | C. albicans CaCi-2 (fluconazole-resistant clinical isolate) + fluconazole, Alamar Blue growth, 48 h | growth inhibition, % (concentration not given with the values) | hit rate 0.57% among 300,000 | AID 1979;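 active means growth inhibition above about 58% in most replicates, limit read from the data, passing the limit was not always enough; inconclusive means exactly half the replicates above a set limit; inactive means most replicates below a set limit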;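 further: all wells also contain fluconazole at 8 µg/ml as a sub-toxic cotreatment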
IDE cell inh – inhibits human insulin-degrading enzyme in HEK cells. P14735. FAbetaB cleavage, fluorescence polarization. inhibition, % at 5.59 µM. hit rate 0.41% among 320,000. AID 434962;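 active means percent inhibition above the average of all tested compounds plus 3 SD, set per screening campaign, cut at about 16% in these data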;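 further: IDE supplied by intact live HEK cells; FP after avidin binding of uncleaved biotin substrate so inhibition keeps polarization high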
Rin1 Abl inh – blocks binding of human Rin1 to Abl; P00519+Q13671; TR-FRET Rin1/Abl binding, biochemical; inhibition, % at 7.35 µM; hit rate 0.4% among 360,000; in the data active means inhibition above about 5%, passing the limit was not always enough
Target sequence (P00519 whole entry, looked up): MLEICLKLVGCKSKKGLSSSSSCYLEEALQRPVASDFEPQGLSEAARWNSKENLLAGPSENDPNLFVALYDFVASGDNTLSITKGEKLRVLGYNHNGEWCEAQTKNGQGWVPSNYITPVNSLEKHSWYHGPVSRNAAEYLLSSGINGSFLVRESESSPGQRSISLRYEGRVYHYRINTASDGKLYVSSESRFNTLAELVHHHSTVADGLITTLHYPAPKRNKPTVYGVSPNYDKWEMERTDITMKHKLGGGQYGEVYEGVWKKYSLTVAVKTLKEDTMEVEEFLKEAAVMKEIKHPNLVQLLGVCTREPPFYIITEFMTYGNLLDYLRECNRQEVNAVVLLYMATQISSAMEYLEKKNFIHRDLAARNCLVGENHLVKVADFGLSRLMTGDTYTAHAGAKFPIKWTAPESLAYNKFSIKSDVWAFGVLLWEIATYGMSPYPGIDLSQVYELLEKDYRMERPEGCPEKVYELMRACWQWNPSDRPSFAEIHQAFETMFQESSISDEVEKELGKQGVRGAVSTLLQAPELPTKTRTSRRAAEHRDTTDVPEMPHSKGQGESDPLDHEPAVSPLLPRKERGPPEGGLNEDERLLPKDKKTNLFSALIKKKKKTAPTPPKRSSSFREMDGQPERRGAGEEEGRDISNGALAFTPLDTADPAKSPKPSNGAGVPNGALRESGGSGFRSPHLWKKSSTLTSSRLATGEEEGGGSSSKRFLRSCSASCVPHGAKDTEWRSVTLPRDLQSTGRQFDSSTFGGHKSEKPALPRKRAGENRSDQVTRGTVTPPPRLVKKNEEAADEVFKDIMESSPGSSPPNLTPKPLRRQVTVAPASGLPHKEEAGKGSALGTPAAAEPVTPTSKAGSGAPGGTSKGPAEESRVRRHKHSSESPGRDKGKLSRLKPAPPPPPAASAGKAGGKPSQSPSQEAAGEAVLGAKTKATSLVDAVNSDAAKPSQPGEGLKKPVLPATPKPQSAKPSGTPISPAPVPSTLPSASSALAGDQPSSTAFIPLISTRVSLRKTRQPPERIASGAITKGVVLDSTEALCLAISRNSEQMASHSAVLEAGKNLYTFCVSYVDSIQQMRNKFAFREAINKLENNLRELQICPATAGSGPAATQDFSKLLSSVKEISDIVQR
Target sequence (Q13671 whole entry, looked up): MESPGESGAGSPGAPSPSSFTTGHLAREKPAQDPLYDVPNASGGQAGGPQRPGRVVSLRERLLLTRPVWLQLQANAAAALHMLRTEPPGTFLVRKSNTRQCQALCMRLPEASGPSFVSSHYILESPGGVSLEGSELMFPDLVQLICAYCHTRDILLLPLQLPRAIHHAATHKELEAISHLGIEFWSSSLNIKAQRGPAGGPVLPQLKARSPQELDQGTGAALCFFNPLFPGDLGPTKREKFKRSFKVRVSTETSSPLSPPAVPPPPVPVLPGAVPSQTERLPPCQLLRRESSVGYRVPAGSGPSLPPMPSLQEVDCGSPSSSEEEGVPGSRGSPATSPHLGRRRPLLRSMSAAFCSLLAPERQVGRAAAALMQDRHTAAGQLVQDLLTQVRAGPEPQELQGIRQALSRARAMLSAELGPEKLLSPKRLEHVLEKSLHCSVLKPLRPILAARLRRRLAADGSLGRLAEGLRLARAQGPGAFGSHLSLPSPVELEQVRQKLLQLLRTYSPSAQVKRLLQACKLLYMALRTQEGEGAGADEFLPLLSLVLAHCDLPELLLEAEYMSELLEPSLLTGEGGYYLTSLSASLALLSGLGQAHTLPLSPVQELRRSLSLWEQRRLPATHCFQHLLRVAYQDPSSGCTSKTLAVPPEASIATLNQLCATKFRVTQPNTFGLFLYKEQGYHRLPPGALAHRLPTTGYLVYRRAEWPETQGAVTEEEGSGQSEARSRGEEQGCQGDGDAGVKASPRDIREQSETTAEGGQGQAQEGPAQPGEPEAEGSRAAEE
Rpn11 block – blocks the human proteasome subunit Rpn11 | AID 588493 | inhibition, % at 20 µM | human 26S proteasome, Ub4-pepOG fluorescence polarization; 20S core pre-blocked with epoxomicin | O00487 | hit rate 0.59% among 360,000;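 active means inhibition at 20 µM, scaled to each plate's controls, above about 33%, limit read from the data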
TPT1 inh – C. albicans TPT1 enzyme inhibition; recombinant caTPT1, FP RNA substrate dephosphorylation; hit rate 0.81% among 300,000; inhibition, % at 5 µM;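 active means inhibition above the mean of all tested compounds plus 3 SD, set per screening campaign, cut at about 24% in these data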
Each line names hits and unclear results; the compound was inactive in the other large screens. Most compounds without a hit are left out; they make up all but 2.3% or so of the library.

CCOc1ccc2nc(N=NC3=C(O)CC(C)(C)CC3=O)sc2c1	Calb FLC 89.5
COc1cc(NC(=O)c2ccccc2)ccc1NC(=O)c1cc2ccccc2o1	none
COc1ccc(-n2nc(C(=O)NCC(=O)NCCC3=CCCCC3)c3ccccc3c2=O)c(OC)c1	Calb FLC 96.7
CN[C@@H]1CC[C@H](c2ccc(Cl)c(Cl)c2)c2ccccc21	none (no result: IDE cell inh, TPT1 inh)
C#CCOCCOCCOCCNc1nc(N2CCN(C(=O)CCCCCCCCCCNC(=O)[C@@H](CCSC)n3cc(CCO)nn3)CC2)nc(N2CCN(C(=O)CCCCCCCCCCNC(=O)[C@H](CO)n3cc(CCCCCN)nn3)CC2)n1	IDE cell activ 28.9 (no result: Calb FLC)
Cc1nc2c(=O)oc3ccccc3c2n1-c1ccccc1	Calb FLC 92
Fc1cccc2sc(Nc3nc4c(F)cccc4s3)nc12	none
CC(Sc1nnnn1-c1ccc(O)cc1)C(=O)NNC(=O)c1ccc(F)cc1 (configuration not stated)	none (no result: Calb FLC, TPT1 inh)
CCCCCCCCCCCCCCCC[N+](C)(C)CCN(Cc1ccc(OC)cc1)c1ncccn1	IDE cell activ 18, Rpn11 block 77 (no result: Calb FLC)
Cc1ccc(CC(=O)Nc2ncc([N+](=O)[O-])s2)cc1	Calb FLC 82.3
CCOc1ccccc1-n1c(SCC(=O)N(C(C)C)C(C)C)nnc1-c1cccnc1	none
COc1cc(CNC2CCCC2)cc(OC)c1OC	IDE cell activ 18.1
O=[N+]([O-])c1ccc(O)c(/C=N/n2cnc3ccccc32)c1	none
C=CC[n+]1c(-c2ccccc2)csc1NC(C)(C)C	none
CC(OC(=O)c1ccc(Cl)nc1)C(=O)NCc1ccc2c(c1)OCO2 (configuration not stated)	none
CN1CCN(CC(=O)N2CCn3c4c(c5cc(C6CCCCC6)ccc53)CCCC42)CC1 (configuration not stated)	Calb FLC 111
COC(=O)CC(=O)O[C@H]1C=C[C@@H](NC(=O)OC(C)(C)C)C1	none (no result: Calb FLC, IDE cell inh, TPT1 inh)
O=C(NNC(=O)c1cc(Cl)ccc1O)c1ccc(NS(=O)(=O)c2cccs2)cc1	Calb FLC 84.3
COc1cc2c(cc1OC)-c1cc3ccc4c(c3c[n+]1CC2)OCO4	none
CCOC(=O)c1ccc(-c2ccc(C3Nc4ccccc4C(=O)N3O)o2)cc1 (configuration not stated)	Calb FLC 91
O=C(N/N=C/c1ccc(N2CCCCC2)o1)c1ccccc1	none (no result: Calb FLC)
O=c1[nH]c([N+](=O)[O-])nn1C(c1ccccc1)c1ccccc1	none
O=C(CSCc1ccc(Cl)cc1)Nc1cc([N+](=O)[O-])ccc1O	Calb FLC 91
CC1(C)CC(N=Cc2c(O)n(Cc3ccc4c(c3)OCO4)c(=O)c3ccccc23)CC(C)(C)N1	Calb FLC 88
CCCCCCCCCCn1c2c(c(=N)c3c1CCC3)CCC2	Calb FLC 107
COc1ccccc1-n1c(C)cc(SC)c(C(C)=O)c1=S	Calb FLC 86
CCCOc1ccc(C(=O)CCC(=O)OCC(=O)N(C)c2c(N)n(Cc3ccccc3)c(=O)[nH]c2=O)cc1	none
Cc1cccc(NC(=O)NNC(=O)c2cc3ccccc3cc2O)c1C	Calb FLC 65
O=C(CCl)Nc1ccc(-c2ccccc2)cc1	Calb FLC 92
COC(=O)[C@]1(C)N[C@H](CN(C)C(=O)c2ccc(F)cc2)[C@@H]2C(=O)N(C)C(=O)[C@@H]21	none (no result: Calb FLC, TPT1 inh)
Cc1ccc(Cn2nnc3c(=O)[nH]c(C4CCN(S(=O)(=O)c5ccc(C)cc5)CC4)nc32)cc1	Calb FLC 111
O=C(COc1ccc2cc(-c3ccccc3)c(=O)oc2c1)NCC1CCC(C(=O)O)CC1 (configuration not stated)	none
CN(C)c1ccc(O)c2c1CC1CC3[C@@H](N(C)C)C(=O)C(C(N)=O)=C(O)[C@]3(O)C(=O)C1=C2O (some centres not stated)	Rin1 Abl inh 16 (no result: Calb FLC)
CN1CCN(C(c2ccc(C(F)(F)F)cc2)c2cc(Cl)c3cccnc3c2O)CC1 (configuration not stated)	Calb FLC 99.6 (no result: IDE cell activ, Rin1 Abl inh, Rpn11 block)
CC(CC(=O)O)CC(=O)Nc1cc([N+](=O)[O-])ccc1O (configuration not stated)	none
CC(=O)SC(C[N+](=O)[O-])c1cn(C(C)=O)c2ccccc12 (configuration not stated)	Calb FLC 112
Nc1ccc(N2CCN(c3ccc(F)cc3)CC2)cc1	Calb FLC 103
CCN1C(=O)/C(=C/N2CCc3ccccc3C2)SC1=S	none
C=CCn1c(NC(=O)c2ccc(Br)o2)c(C(=O)OCC)sc1=S	Calb FLC 93
O=C(c1ccc(Cn2c(=O)[nH]c3ccccc3c2=O)cc1)N1CCN(c2ccc(F)cc2)CC1	Calb FLC 63
Cc1ccc2c(c1)c1c(n2CC(O)CNC2CCCC2)CCCC1 (configuration not stated)	IDE cell activ 18
CCN1c2ccccc2N(C)C1(C)c1ccccc1 (configuration not stated)	none (no result: Calb FLC)
O=c1nc(N/N=C/c2ccccn2)cn[nH]1	Calb FLC 106.3
O=C1NC(=O)/C(=C/c2ccccc2Oc2ccc(Cl)cc2)S1	Calb FLC 78.9
O=C(Nc1ccncc1)C1CCN(S(=O)(=O)c2ccc(Cl)cc2)CC1	none (no result: Calb FLC)
CCCc1nc(SCC(=O)N2CCOCC2)c2c(C)c(C)sc2n1	none
CCN(Cc1ccccc1)C(=O)COC(=O)c1c(C)nsc1NC	none (no result: Calb FLC, TPT1 inh)
C/C(=N\Nc1ccc([N+](=O)[O-])cc1)c1ccc(C#N)cc1	none
Cc1cc(C)n(-c2nc(NCCCN(C)C)c3c4c(sc3n2)CCCC4)n1	none (no result: IDE cell activ)
COc1cc(/C=C(\C#N)c2nc3ccc(C)cc3[nH]2)c([N+](=O)[O-])cc1OC	none
CCOc1ccc(-c2nc(S(=O)(=O)c3ccccc3)c(N3CCC(C(N)=O)CC3)o2)cc1	none
COc1ccc(/C=C2\SC(N)=NC2=O)cc1Br	none
NS(=O)(=O)c1ccc(CCNS(=O)(=O)c2ccc3c(c2)NC(=O)CO3)cc1	none
O=C(NC(c1ccc(Cl)cc1)c1cc(Cl)c2cccnc2c1O)c1cccnc1 (configuration not stated)	Calb FLC 84
CCCCn1c(=O)[nH]c(=O)c2c1nc(-c1ccc3ccccc3c1)n2CC	none
COc1ccc([N+](=O)[O-])cc1NC(=O)CSCc1ccc(Br)cc1	none
